Experimental data from PubChem BioAssay AID1671463 (Sanford-Burnham Center for Chemical Genomics, 2021).
Hit rate of the full screen: of about 370,000 compounds, about 520 (0.14%) were called active. The sample holds actives, similar compounds and a random draw of the others, so the mix is not that of the screen. Rule as the data show it: active = activation above about 40%; inactive = the rest.

Each compound was assayed against Atrial natriuretic peptide receptor 1 (Homo sapiens) (UniProt P16066) (assay: GC-A stimulated cGMP production enhancers – HEK293 GC-A cells, cGMP TR-FRET, EC30 ANP, primary screen (AID 1671463)). Conditions: at 10 µM, hits give high values, 0% at EC30 ANP, 100% saturating ANP.
Chain of Atrial natriuretic peptide receptor 1 (Homo sapiens) (P16066 whole entry, looked up): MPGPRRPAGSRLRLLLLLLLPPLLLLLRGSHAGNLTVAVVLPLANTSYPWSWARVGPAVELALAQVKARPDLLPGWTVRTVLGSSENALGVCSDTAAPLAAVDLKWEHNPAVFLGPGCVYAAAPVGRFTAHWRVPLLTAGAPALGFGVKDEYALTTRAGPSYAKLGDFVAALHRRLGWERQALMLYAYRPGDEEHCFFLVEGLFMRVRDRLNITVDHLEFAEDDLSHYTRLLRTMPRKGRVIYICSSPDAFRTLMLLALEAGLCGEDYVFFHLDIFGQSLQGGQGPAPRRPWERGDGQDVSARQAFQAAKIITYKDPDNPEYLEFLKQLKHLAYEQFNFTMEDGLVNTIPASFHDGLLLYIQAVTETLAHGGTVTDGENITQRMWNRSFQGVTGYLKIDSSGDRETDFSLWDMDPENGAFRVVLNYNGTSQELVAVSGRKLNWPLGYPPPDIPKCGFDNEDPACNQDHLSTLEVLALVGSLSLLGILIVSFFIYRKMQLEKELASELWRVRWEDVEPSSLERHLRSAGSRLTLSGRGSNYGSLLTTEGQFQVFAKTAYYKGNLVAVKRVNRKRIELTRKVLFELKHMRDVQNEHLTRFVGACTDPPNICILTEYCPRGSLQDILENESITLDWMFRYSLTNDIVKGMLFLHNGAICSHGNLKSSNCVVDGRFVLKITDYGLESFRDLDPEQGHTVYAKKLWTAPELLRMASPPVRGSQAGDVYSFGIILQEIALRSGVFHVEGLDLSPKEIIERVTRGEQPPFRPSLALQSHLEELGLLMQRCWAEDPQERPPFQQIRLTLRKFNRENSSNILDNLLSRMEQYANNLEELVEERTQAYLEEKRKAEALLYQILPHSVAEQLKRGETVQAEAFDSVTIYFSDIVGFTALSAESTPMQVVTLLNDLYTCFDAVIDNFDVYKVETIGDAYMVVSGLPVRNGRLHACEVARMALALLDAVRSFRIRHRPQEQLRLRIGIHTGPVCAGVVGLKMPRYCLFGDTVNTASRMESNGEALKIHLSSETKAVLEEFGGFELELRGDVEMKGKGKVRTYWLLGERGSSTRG

| Compound | activation |
| --- | --- |
| Cn1c2ccccc2c2cc(/C=C(\NC(=O)c3ccccc3)C(=O)NCC(=O)O)ccc21 | 1.03% (inactive) |
| COCCCNC(NC(=O)c1ccc(OC)cc1)C(Cl)(Cl)Cl (centres undefined) | -6.96% (inactive) |
| O=C(NCCCO)/C(=C\C=C\c1ccccc1)NC(=O)c1ccccc1Cl | 1.06% (inactive) |
| CCCSc1nsc(N)n1 | -1.07% (inactive) |
| COc1ccc(N(CCC#N)S(=O)(=O)c2ccc(Cl)cc2)cc1 | -7.67% (inactive) |
| Nc1c(-c2cccc(Cl)c2)cnn1-c1cccc([N+](=O)[O-])c1 | -2.54% (inactive) |
| COC(=O)c1c(NC(=O)COc2ccc(Cl)cc2Cl)sc2c1CC(C)(C)NC2(C)C | 6% (inactive) |
| O=C(NCCc1ccccc1)c1c[nH]c2ccc(F)cc2c1=O | 1.93% (inactive) |
| O=C(OCC(=O)N1CCCC1)c1ccc(Cl)nc1 | -0.33% (inactive) |
| Cc1nc(-c2ccc(Cl)cc2)sc1C1(C)CC(c2ccc(Br)cc2)=NO1 (centres undefined) | -0.28% (inactive) |
| Cc1ccsc1C1C(C#N)=C(N)OC2=C1C(=O)CC(C)(C)C2 (centres undefined) | 1.86% (inactive) |
| CCOc1ccc(S(=O)(=O)N2CCC(c3ccccc3)CC2)cc1C(=O)O | 0.54% (inactive) |
| O=C(Nc1cc(S(=O)(=O)N2CCOCC2)ccc1OCC(F)(F)F)c1ccc(N2CCCC2=O)cc1 | -0.92% (inactive) |
| CCC(=O)Nc1ccc(-c2ccc(N3CCCCC3)nn2)cc1 | 1.98% (inactive) |
| CN(C)CCCn1c(SCCN2C(=O)c3ccccc3C2=O)nc2ccccc2c1=O | -1.16% (inactive) |
| CCn1c(CSc2nc(C)cc(C)n2)nnc1SCC(N)=O | -2.17% (inactive) |
| CCc1c(-c2ccccc2OC)ncn1CCc1ccccc1OC | -8.39% (inactive) |
| Cc1ccc(S(=O)(=O)N2C[C@@H]3CCCC[C@@H]3[C@@H](C)[C@H]2c2cn(Cc3ccccc3)c3ccc(F)cc23)cc1 | 3.1% (inactive) |
| CC1CN/C(=C\C(=O)c2ccc(Br)cc2)C(=O)N1 (centres undefined) | 45.4% (active) |
| CCOc1ccc(Oc2c(Cl)cnn(-c3ccc(C)cc3)c2=O)cc1 | 4.6% (inactive) |
| COc1ccccc1C(=O)N(C1=NC(C)CS1)c1ccc(Cl)cc1 (centres undefined) | -15.5% (inactive) |
| Cc1ccc(S(=O)(=O)CC(=O)NC(C)c2ccccc2)cc1 (centres undefined) | 4.14% (inactive) |
| CS(=O)(=O)c1cccc(-c2ccc3nncn3c2)c1 | 4.9% (inactive) |
| CCOC(=O)C(=O)N(Cc1ccccc1)c1ccccc1C(=O)Nc1cc(OC)ccc1OC | -11.8% (inactive) |

| Compound | activation |
| --- | --- |
| CC(C)=CCN1CCN(Cc2ccc(Oc3ncccn3)cc2)CC1CCO (centres undefined) | -0.64% (inactive) |
| CCCCCCCCN1C(=O)[C@@H](CC(=O)NCc2ccccc2)C[C@@]2(C(=O)OC)C1=C[C@H](C(C)(C)C)O[C@@H]2C | 2.65% (inactive) |
| CC1CCN(CCCNC(=O)CN2C(=O)CSc3ccc(S(=O)(=O)N4CCCCC4)cc32)CC1 | 3.44% (inactive) |
| O=C(NCc1ccccc1)C(c1cccnc1)N(C(=O)c1csnn1)c1ccc(F)cc1 (centres undefined) | 2.49% (inactive) |
| COc1ccc(NC(=S)SC)cc1OC | 1.77% (inactive) |
| CC(C)(CNC(=O)Cc1ccc(Cl)cc1Cl)N1CCOCC1 | 1.34% (inactive) |
| CC1(c2ccc3ccccc3c2)NC(=O)N(CC(N)=O)C1=O (centres undefined) | 3.94% (inactive) |
| O=C(NCCCN1CCCCCC1)c1ccc(N2CCCC2=O)cc1 | -0.43% (inactive) |
| COc1cc2c(cc1OC)/C(=C/C(=O)c1ccc(NC(C)=O)cc1)NCC2 | 6.02% (inactive) |
| Cc1ccccc1CN(c1ccc(C(=O)NCC2CCCO2)cc1)S(C)(=O)=O (centres undefined) | 2.8% (inactive) |
| O=c1[nH]c2c(c(=O)n1-c1ccccc1)CCO2 | -0.17% (inactive) |
| CCC(=O)Nc1ccc(Nc2nc(Cl)nc(Nc3ccc(NC(=O)CC)cc3)n2)cc1 | 41.8% (active) |
| CCOC(=O)CNc1nc(Cl)nc(Nc2ccccc2)n1 | -0.38% (inactive) |
| Cc1cc(C)nc(S/C=C/C(=O)c2ccccc2)n1 | 43.5% (active) |
| COc1ccnc2c1c(=O)n(Cc1cccc(F)c1)c(=O)n2C | 8.86% (inactive) |
| CCOc1c(Br)cc(/C=C2\C(=O)N(CCC#N)N=C2C)cc1OC | 40.1% (active) |
| Cn1c(=O)c2c(nc(N/N=C/c3cccs3)n2Cc2ccc(Br)cc2)n(C)c1=O | 18.6% (inactive) |
| Cc1ccc(C(c2nnnn2CS(=O)(=O)c2ccc(C)cc2)N2CCC(C)CC2)cc1 (centres undefined) | -0.04% (inactive) |
| O=C1CCCCC1Sc1ccc(Cl)cc1[N+](=O)[O-] (centres undefined) | -7.33% (inactive) |
| CCN(CC(=O)Nc1cc(Cl)ccc1C)C(=O)CSCc1ccc(C)cc1 | -0.6% (inactive) |
| CC[n+]1cc(C)ccc1/C=C/c1ccc(N(C)C)cc1 | -28.2% (inactive) |
| Cn1nc(C(F)(F)F)cc1-c1ccc(/C=C(\C#N)C(=O)c2cccc(C(F)(F)F)c2)s1 | 25.6% (inactive) |
| CC(=O)NC(c1cccs1)c1cc(Br)c2cccnc2c1O (centres undefined) | -1.9% (inactive) |
| O=S(=O)(c1ccc(-c2ccccc2)cc1)N1CCCC1 | 0.74% (inactive) |

| Compound | activation |
| --- | --- |
| Cc1ccc(S(=O)(=O)N2CCOCC2)cc1NC(=O)CSc1nnc(N)s1 | -4.98% (inactive) |
| CC[C@H](C)[C@@H](C(=O)N1CCNCC1)n1cc([C@@H](N)Cc2ccc(O)cc2)nn1 | -0.45% (inactive) |
| CCCc1cc(=O)[nH]c(SCC(=O)c2c(N)n(CC(C)C)c(=O)n(C)c2=O)n1 | -6.69% (inactive) |
| CCN(CC)C(CNC(=O)CSc1nnnn1-c1cccc(F)c1)c1ccco1 (centres undefined) | 2.86% (inactive) |
| CC(C)c1cc(C(=O)O)on1 | -0.6% (inactive) |
| Cc1cc(NC(=O)CCC(=O)N(CC(=O)NCC2CCCO2)c2ccccc2)no1 (centres undefined) | -2.42% (inactive) |
| CCOc1ccccc1NC(=O)C1CCC(CNc2c(N3CCOCC3)c(=O)c2=O)CC1 (centres undefined) | 0.11% (inactive) |
| CCC(=O)N1CCC(C)(C(=O)Nc2cc(OC)c(OC)c(OC)c2)C1 (centres undefined) | 0.68% (inactive) |
| Cc1nc(-c2nnc(SCC(=O)Nc3cc(C(F)(F)F)cc(C(F)(F)F)c3)n2C)cs1 | 1.31% (inactive) |
| COc1cc(CNc2ncn[nH]2)ccc1OCc1ccccc1C | 0.42% (inactive) |
| O=C(c1ccc(CS(=O)Cc2ccccc2Cl)o1)N1CCN(c2ccccc2)CC1 (centres undefined) | -8.64% (inactive) |
| CCCCN1C(=S)NC[C@@H]1C(C)CC (some centres undefined) | -0.8% (inactive) |
| CCc1ccc(Oc2coc3cc(OC(=O)c4cc5ccccc5oc4=O)ccc3c2=O)cc1 | -3.3% (inactive) |
| CC1CCCC(N2CCN(C(=O)c3ccc(F)cc3)CC2)C1 (centres undefined) | 5.28% (inactive) |
| COCCN(Cc1ccccc1)C(=O)Cc1ccc(S(=O)(=O)N2CCOCC2)s1 | -2.49% (inactive) |
| COc1ccc(/C=C/CN2CCN(Cc3ccc(C)cc3)C(CCO)C2)cc1 (centres undefined) | 0.4% (inactive) |
| COc1ccc(NC(=O)CN(C)C(=O)Cc2coc3cc(C)c(C)cc23)cc1 | 0.74% (inactive) |
| CS(=O)(=O)c1ccc2nc(NC(=O)c3ccc(N4CCCC4=O)cc3)sc2c1 | 62.2% (active) |
| COc1ccc(C#CCNCc2ccc(OC)cc2OC)cc1 | -0.15% (inactive) |
| COc1cc(/C=C2/C(=O)ON=C2C)ccc1OCc1ccccc1F | 51.8% (active) |
| COC(=O)COc1ccc2c(=O)c(Oc3ccccc3Br)coc2c1 | 46.5% (active) |
| C#CCCN([C@H](C(=O)OC)C(C)C)S(=O)(=O)c1ccc(F)cc1Br | -5.17% (inactive) |
| Cc1ccccc1CN1CCCCC(NC(=O)c2cccc(C#N)c2)C1=O (centres undefined) | 1.67% (inactive) |
| CC(=O)Nc1cc(-c2ccccc2N(C)C)cn2c(-c3ccc(F)c(Cl)c3)cnc12 | 3.6% (inactive) |

| Compound | activation |
| --- | --- |
| C[C@@H](Nc1nc(-c2ccccc2)nc2c1oc1ccccc12)C(=O)O | -3.4% (inactive) |
| O=C1CN(C(=O)c2ccccc2F)C(c2ccc(F)cc2)c2cc(F)ccc2N1 (centres undefined) | -11% (inactive) |
| COCCCN1C(=O)C(=O)/C(=C(/O)c2ccc(S(=O)(=O)N3CCOCC3)cc2)C1c1ccc(F)cc1 (centres undefined) | 1.53% (inactive) |
| CC(C)(C)C(=O)CCN1C(=O)C2(OCCO2)c2ccccc21 | 1.22% (inactive) |
| Cc1nc(-c2ccc(Cl)cc2)sc1C(=O)CBr | 49.9% (active) |
| Cc1ccc(C(=O)NCC(=O)NCc2cc(=O)n(C)c(=O)n2C)cc1 | 1.88% (inactive) |
| CC1(C)CC(=O)c2cnc3nc4ccccc4n3c2C1 | 1.08% (inactive) |
| Cc1nc(N2CCCC2C(=O)O)c2oc3ccccc3c2n1 (centres undefined) | -1.86% (inactive) |
| CC1(C)CC(N(Cc2ccccc2)C(=O)Cc2ccccc2)CCO1 (centres undefined) | -16.2% (inactive) |
| Cc1cccc(C(=O)Nc2ccccc2-c2nnn(CC(=O)Nc3ccc4c(c3)OCCO4)n2)c1 | -13.7% (inactive) |
| O=c1c2ccccc2c(-c2ccc(Br)cc2)nn1Cc1ccccc1 | 1.66% (inactive) |
| COc1ccc(CN2CC[C@H]3C=CC[C@@H](C(=O)N4CCOCC4)[C@H]3C2=O)cc1OC | 1.45% (inactive) |
| Cc1nc(Cl)c2oc3ccccc3c2n1 | 41.1% (active) |
| CN(C)CCn1c2c(c(SCC(=O)NCc3ccccc3)nc1=O)CCC2 | 3.93% (inactive) |
| Cc1csc(NC(=O)C2CCCN2C(=O)OCC(C)C)n1 (centres undefined) | -0.58% (inactive) |
| CC(=O)Oc1c(C(=O)c2nnc(C)o2)c(=O)n(Cc2ccccc2)c2ccccc12 | -0.69% (inactive) |
| Cc1ccsc1C(=O)NCCc1ccco1 | 5.29% (inactive) |
| Cc1cc(C)nc(NC(=O)Nc2ccccc2C(F)(F)F)n1 | 9.79% (inactive) |
| CCc1c(C)sc(NC(=O)OC)c1C(=O)N1CCOCC1 | 0.05% (inactive) |
| CCc1ccc(Oc2coc3cc(O)ccc3c2=O)cc1 | 9.73% (inactive) |
| Cc1cccc(-n2ncc(Cl)c(Cl)c2=O)c1 | 40.6% (active) |
| COC(=O)[C@@H](NC(=O)Nc1cc(Cl)ccc1C)C(C)C | 4.54% (inactive) |
